In PubChem BioAssay (NCATS) one finds max response and Potency data, which are given here for 40 compounds.

Records with an inconclusive call do not appear. Values without a mark were called inactive. Active and inactive are the calls of the source. Calls come from the whole dose curve; as a rule, active = well fitted curve in the direction sought with a large enough effect; inconclusive = small, poorly fitted or top-dose-only effect, or another doubt; inactive = no such curve, though single readings can be large or run the other way. Residues, ends and D or L forms follow the SMILES beside them. *: point of attachment. Cbz = O=C(OCc1ccccc1)*
% is set by controls: 0 for no effect and ±100 for the full control effect; potency is the fitted concentration of half-maximal effect.

A short description of the test: qHTS Assay for Identifying Gametocytocidal Compounds (AID 743244).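 For max response: actives lower the fluorescent signal which means gametocytes are killed.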 The conditions noted are these: P. falciparum 3D7 stage III-V gametocytes, alamarBlue, 72 h; max response: hits give low values. From the text:
Malaria cases and deaths have dropped 50% in 29 countries since 2000 due to the combined effects of long-lasting insecticidal bednets, indoor residual spraying, and artemisinin-based combination therapies (ACTs). This success has raised hopes for malaria eradication and consequently stimulated interest in developing new reagents that block gametocyte transmission such as novel and safe gametocytocidal drugs. However, previous drug development efforts have focused primarily on the asexual parasites that cause symptoms, but not malaria transmission. Consequently, patients can remain infectious for weeks after the clearance of asexual parasites and clinical symptoms. To be transmitted from person to person via a mosquito, the parasites must switch from asexual to sexual development and produce male and female gametocytes. Malaria gametocytes consist of five stages (I, II, III, IV and V). The late stage gametocytes (III, IV and V) are difficult to be cultured in vitro and the long lifespan of mature gametocytes allows them being transmitted from host to mosquitoes unless they are completely eliminated by gametocytocidal agents. To identify gametocytocidal compounds which are capable of killing late stage P. falciparum gametocytes, a high throughput gametocyte viability assay was employed. This assay uses oxidoreduction indicator, alamarBlue, as a general measure of metabolic activity of gametocytes. Within live cells, the nonfluorescent resazurin is reduced to resorufin, a bright red fluorescence dye. Fluorescence decreases upon treatment of gametocytocidal compounds. P. falciparum gametocyte (3D7 strain) was used in this study.
The 1536-well gametocycidal viability assay was based on the previous method of Tanaka et al. Stage III-V gametocytes were tested against three compound libraries, including 4265 compounds from NCGC pharmaceutical collection, 400 from Malaria Box library, and 550 from an internal collection of kinase inhibitors. Briefly, 2.5 ul/well incomplete medium was dispensed into each well of 1,536-well plates using the Multidrop Combi followed by 23 nl compound transferring using the NX-TR Pintool (WAKO Scientific Solutions, San Diego, CA). Then, 2.5 ul/well of gametocytes was dispensed with a seeding density of 20,000 cells/well using the Multidrop Combi. The assay plates were incubated for 72 h at 37C with 5% CO2. After addition of 5 ul/well of 2X AlamarBlue dye (Life Technologies, cat. no. DAL1100), the plates were incubated for 24 h at 37C with 5% CO2 and then were read in a fluorescence detection mode (Ex = 525 nm, Em = 598 nm) on a ViewLux plate reader (PerkinElmer).
As for `O=c1ccn([C@@H]2O[C@H](COP(=O)(O)OP(=O)(O)O)[C@@H](O)[C@H]2O)c(=O)[nH]1`, the max response is 17.2%. In the case of `CCCCCCN(CCCCCC)C(=O)Cc1c(-c2ccc(F)cc2)[nH]c2ccccc12`, the max response is 19.7%. Consider `CCN(CC)CCCCCCCCOC(=O)c1cc(OC)c(OC)c(OC)c1`, for which the max response was 31.2%. Still for that read-out and setting: the result for `CC[C@H](NC(=O)c1c(C)c(-c2ccccc2)nc2ccccc12)c1ccccc1` reads 5.87%; that for `CN1C2CCC1CC(OC(c1ccccc1)c1ccccc1)C2` (stereo not given), 31%. `c1ccc(C(NCCNC(c2ccccc2)c2ccccc2)c2ccccc2)cc1`: the max response was -2.86%. Still for that read-out and setting: then `CCCCCCCCCCC/C=C\C(C)(C)/C=C\CCCC(=O)O`, with 11.6%; and `CC(=O)/C(C)=N/O`, with -4.63%; and `CN(C)S(=O)(=O)c1ccc2c(c1)/C(=C/c1cc3c([nH]1)CCCC3)C(=O)N2`, with -2.03%.

For `CC(C)NCC(O)COc1ccc(CC(N)=O)cc1` (stereo not given), the max response was 27.5%. For `NC1CONC1=O` (stereo not given), the max response was 13.9%. Same read-out and setting: then `Nc1nc2[nH]c(=O)cnc2c(=O)[nH]1`, with 4%. For `COc1cc(/C=C(\C#N)C(=O)Nc2nnc(C(F)(F)F)s2)ccc1OCc1ccc(C(F)(F)F)cc1C(F)(F)F`, the max response was 5.8%.

Turning to `c1ccc2c(c1)CC(N1CCN(c3cccc4c3OCCO4)CC1)C2`, the max response was 9.97%. As for `N=C(N)SCCc1cnc[nH]1`, the max response was 9.89%. On to `CC(=O)O[C@H]1CC2(C)[C@@H](C[C@@H](O)[C@H]3[C@@]4(C)CC[C@@H](O)[C@@H](C)[C@@H]4CC[C@@]32C)C1=C(CCC=C(C)C)C(=O)O` (stereo not given in full), for which the max response is 12.4%.

As for `O=C1OC(=O)C2C3CCC(O3)C12` (stereo not given), the max response was 26.3%.

With `CN1CCc2cc(Cl)c(O)cc2[C@@H](c2ccccc2)C1`, the max response was 34.1%. For `C[N+](C)(C)CC=O`, the max response was 21.1%. On to `COc1cc(C(O)C(=O)O)ccc1O` (stereo not given), for which the max response is 20.3%.

In the case of `Cc1cccc(C)c1OCC(N)C(C)C` (stereo not given), the Potency was 23.5 µM (active). As to `C#CC(N)CCC(=O)O` (stereo not given), the max response is 8.18%. In the case of `COc1ccccc1N1CCN(CCCCNC(=O)c2ccc3ccccc3c2)CC1`, the max response is 17.6%.

`COCc1nc2c([nH]1)c(=O)n(C)c(=O)n2CC(C)C`: the max response was 28.7%. On to `N[C@@H](CCC(=O)N[C@H](CSN=O)C(=O)NCC(=O)O)C(=O)O`, for which the max response is 16.7%.

For `Cc1cc(Cn2cnc3c2C[C@@H](C(=O)O)N(C(=O)C(c2ccccc2)c2ccccc2)C3)ccc1N`, the max response was -5.22%. For `NCC(O)C1CCCCCCC1` (stereo not given), the max response was 18.9%. Turning to `N=C(N)c1ccc(OCCCCCOc2ccc(C(=N)N)cc2)cc1` (tested in a mixture with another compound), the Potency was 0.562 µM (active).

As for `CC(C)(C)NCC(O)COc1cccc2[nH]c(=O)[nH]c12` (stereo not given), the max response is 25.5%.

With `CNCCNS(=O)(=O)c1cccc2cnccc12`, the max response was 18.9%. In the case of `Nc1ccc2c3c(cccc13)C(=O)NC2=O`, the max response is 4.5%. With `CC[N+](CC)(CC)CC(=O)Nc1c(C)cccc1C`, the max response is 14.2%. Consider `O=C1NC(=O)c2cc(Nc3ccccc3)c(Nc3ccccc3)cc21`, for which the max response is 5.21%. Turning to `CC(O)C(O)[C@H]1CNc2nc(N)[nH]c(=O)c2N1` (stereo not given in full), the max response is 8.13%. Turning to `CC(C)[C@H](NC(=O)OCc1ccccc1)C(=O)N[C@H](C=O)Cc1ccccc1` (Cbz-Val-Phe-aldehyde), the max response was 7.9%. As to `O=c1ccc2c(OCCCCc3ccccc3)c3ccoc3cc2o1`, the max response was 10.3%.

As for `N#Cc1cc2nc(O)c(O)nc2cc1[N+](=O)[O-]`, the max response was 15.6%. Still for that read-out and setting: the result for `c1ccc2nc(C3=NCCN3)ccc2c1` reads 12%. With `O=C(c1ccc2c(c1)OCCO2)N1CCCCC1`, the max response was 22.1%. On the same count and under the same terms, the result for `Nc1ncnc2c1ncn2C1CCCC1` reads 29.2%.
